The source of these data is PubChem BioAssay (NCATS).

Assay [1] deals with Cellular tumor antigen p53 (Homo sapiens) (UniProt P04637). Description: Primary qHTS for small molecule compounds that upregulate eGFP-tagged delta133p53alpha (in N-terminal) cells. (AID 2060322). Also: nearly all actives have a fitted effect of over 75% in size. Also: potency is read from the fitted curve at half-maximal effect.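 As to activation: series mostly up to about 56 µM; 0% = DMSO vehicle and 100% = reference activator.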 The conditions noted are these: NCI-H358 eGFP-delta133p53alpha fluorescence, 24 h; activation: active compounds read high. A digest of the protocol:
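NCI-H358 cells pre-induced 24 h with 10 ng/ml doxycycline to express N-terminal eGFP-delta133p53alpha, then dosed 24 h at 37C without doxycycline; fixed, Hoechst-stained, GFP intensity by laser scanning cytometry, normalized to DMSO (0%) and 57.5 uM 5-azacytidine (100%).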

Assay [2] concerns the target Aldehyde dehydrogenase, mitochondrial (Homo sapiens) (UniProt P05091). Description: qHTS for Inhibitors of the Aldehyde Dehydrogenase Family (ALDH2) Primary screen (AID 2061308).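 Also: plate controls were vehicle for no effect and reference inhibitor for full effect; nearly all actives have a fitted effect of over 55% in size.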
Assay [3] concerns the target Retinaldehyde dehydrogenase 3 (Homo sapiens) (UniProt P47895). Description: qHTS for Inhibitors of the Aldehyde Dehydrogenase Family (ALDH1A3) Primary screen (AID 2061315).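 Also: plate controls were DMSO vehicle for no effect and reference inhibitor for full effect.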

Molecules are shown by their SMILES. Records with an inconclusive call do not appear. Unmarked numbers belong to inactive results. Calls of active or inactive are those of the source. Calls follow the shape of the dose curve; as a rule, active = well fitted curve in the direction sought with a large enough effect; inconclusive = small, poorly fitted or top-dose-only effect, or another doubt; inactive = no such curve, though single readings can be large; an effect the other way counts as inactive or inconclusive.

Chain of Cellular tumor antigen p53 (Homo sapiens) (P04637 whole entry, looked up): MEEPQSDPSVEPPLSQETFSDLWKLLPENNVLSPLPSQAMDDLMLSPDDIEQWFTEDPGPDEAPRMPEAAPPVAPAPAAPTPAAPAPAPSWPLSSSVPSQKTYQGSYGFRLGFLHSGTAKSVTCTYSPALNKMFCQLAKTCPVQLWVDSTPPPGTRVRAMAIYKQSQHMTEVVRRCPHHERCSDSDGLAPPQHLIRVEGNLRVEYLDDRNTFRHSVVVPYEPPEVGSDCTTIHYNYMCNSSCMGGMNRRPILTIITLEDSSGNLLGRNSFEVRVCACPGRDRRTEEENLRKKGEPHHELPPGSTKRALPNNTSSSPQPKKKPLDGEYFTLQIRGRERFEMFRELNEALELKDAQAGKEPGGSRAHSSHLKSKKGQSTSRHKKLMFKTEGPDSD

Turning to `C/C=C(\C)C(=O)OC1CC2C(CC=C3CC(OC4CC(OC)C(OC5CC(OC)C(OC6OC(C)C(OC7OC(CO)C(O)C(O)C7O)C(OC)C6O)C(C)O5)C(C)O4)CCC32C)C2(O)CCC(C(C)=O)C12C` (configuration not stated), in assay [1], the activation was -6.25%. For the same molecule, the Potency entry in assay [2] and in assay [3] was “inactive” in each case.

For the molecule `CCCN(CCC)CCc1ccc(OC)c(OCCc2ccccc2)c1`, the activation in assay [1] is -1%. In addition, the Potency result in assay [2] and in assay [3] was “inactive” in each case.

In the case of `CC(C)(C)[C@]1(O)C[C@@H]2OC(=O)C[C@@]23C(=O)O[C@@H]2OC(=O)[C@@H](O)[C@]213`, the activation in assay [1] was -1.79%. Besides, the Potency entry in assay [2] and in assay [3] was “inactive” in each case.

As for `C[C@]12CC[C@H]3[C@@H]([C@H](O)CC4=CC(=O)CC[C@@]43C)[C@@H]1CC[C@@H]2O`, the activation in assay [1] is -2.33%. The Potency entry in assay [2] and in assay [3] was “inactive” in each case.

Turning to `CC1CCCC(O)CC(=O)Cc2cc(O)cc(O)c2C(=O)O1` (configuration not stated), the activation in assay [1] was 7.63%. The Potency result in assay [2] and in assay [3] was “inactive” throughout.

In the case of `CN1C(=O)c2ccccc2NC(=O)[C@]12O[C@@H]2c1ccccc1`, the activation in assay [1] is -0.763%. For the same molecule, the Potency entry in assay [2] and in assay [3] was “inactive” each time.

Take `CC[C@H]1C[C@@H]2CC[C@@H](O2)[C@@H](C)C(=O)O[C@H](CC)C[C@H]2CC[C@H](O2)[C@H](C)C(=O)O[C@@H](C)C[C@@H]2CC[C@@H](O2)[C@@H](C)C(=O)O[C@H](CC)C[C@H]2CC[C@H](O2)[C@H](C)C(=O)O1`: the activation in assay [1] was -0.893%. Further, the Potency entry in assay [2] and in assay [3] was “inactive” throughout.

On to `C[C@]12CC[C@H](O)C[C@@H]1CC[C@@H]1[C@@H]2CC[C@]2(C)C(=O)CC[C@@H]12`, for which the activation in assay [1] was 6.33%. In addition, the Potency result in assay [2] and in assay [3] was “inactive” throughout.

On to `N#CC(OC1OC(COC2OC(CO)C(O)C(O)C2O)C(O)C(O)C1O)c1ccccc1` (configuration not stated), for which the activation in assay [1] is 8.4%. In addition, the Potency entry in assay [2] and in assay [3] was “inactive” throughout.

`COCC1OC(=O)c2coc3c2C1(C)C1=C(C3=O)C2CCC(=O)C2(C)CC1O` (configuration not stated): the activation in assay [1] is -7.63%. For the same molecule, the Potency result in assay [2] and in assay [3] was “inactive” throughout.

On to `CC[C@@H](C)[C@H]1C(=O)O[C@H](C(C)C)C(=O)N(C)[C@@H](C(C)C)C(=O)O[C@H](C(C)C)C(=O)N(C)[C@@H](C(C)C)C(=O)O[C@H](C(C)C)C(=O)N1C`, for which the activation in assay [1] was -17.6%. Also, the Potency entry in assay [2] and in assay [3] was “inactive” throughout.

Take `CC1CCCC(=O)CCC/C=C/c2cc(O)cc(O)c2C(=O)O1` (configuration not stated): the activation in assay [1] was 7.14%. Further, the Potency result in assay [2] and in assay [3] was “inactive” throughout.

On to `CC1=CC2/C=C(\C)CCC(O)C3OC(C)(C)OC3CC(=O)OC23C(=O)NC(CC(C)C)C3C1C` (configuration not stated), for which, in assay [1], the activation is 6.87%. Also, the Potency entry in assay [2] and in assay [3] was “inactive” in each case.

Take `CN1CCCC1CCOC(c1cc2nccc(C(=O)O)c2[nH]1)c1ccccc1Cl` (configuration not stated): in assay [1], the activation was 4.33%. Further, the Potency result in assay [2] and in assay [3] was “inactive” in each case.

`CC[C@@H](C)[C@H]1C(=O)O[C@H](C(C)C)C(=O)N(C)[C@@H]([C@@H](C)CC)C(=O)O[C@H](C(C)C)C(=O)N(C)[C@@H]([C@H](C)CC)C(=O)O[C@H](C(C)C)C(=O)N1C`: the activation in assay [1] was 9.82%. Besides, the Potency entry in assay [2] and in assay [3] was “inactive” throughout.

For the molecule `C[C@]12CC[C@H](O[C@@H]3O[C@H](CO)[C@@H](O)[C@H](O)[C@H]3O)CC1CC[C@@H]1C2CC[C@]2(C)[C@@H](C3=CC(=O)OC3)CC[C@]12O` (some centres not stated), the Potency in assay [1] was 11.7 µM (active). For the same molecule, the Potency entry in assay [2] and in assay [3] was “inactive” in each case.

With `CC(=O)OC[C@]12C[C@H](O)C(C)=C[C@H]1O[C@@H]1[C@H](O)[C@@H](O)[C@@]2(C)[C@]12CO2`, the Potency in assay [1] was 6.59 µM (active). For the same molecule, the Potency entry in assay [2] and in assay [3] was “inactive” each time.

As for `CC[C@H]1CN2CC[C@H]1C[C@@H]2[C@@H](O)c1ccnc2ccc(OC)cc12`, the activation in assay [1] is 17.9%. Moreover, the Potency result in assay [2] and in assay [3] was “inactive” throughout.

Take `CC1=CC2/C=C(\C)CCC(O)C(O)/C=C/C(=O)OC23C(=O)NC(CC(C)C)C3C1C` (configuration not stated): in assay [1], the activation was 0.763%. Moreover, the Potency result in assay [2] and in assay [3] was “inactive” in each case.

As to `COc1ccc2c3c([nH]c2c1)C(C=C(C)C)N1C(=O)C2CCCN2C(=O)C1C3` (configuration not stated), the activation in assay [1] is -3.82%. In addition, the Potency entry in assay [2] and in assay [3] was “inactive” in each case.

On to `C[C@H](CCC(=O)O)C[C@H](C)C[C@H](C)C(=O)/C=C(\O)[C@H](C)C[C@H](C)C/C=C/[C@@H](C)[C@@H](O)[C@@H](C)[C@@H](O)C[C@@H]1CC[C@@](C)([C@H]2CC[C@@](C)([C@@H](C)O)O2)O1`, for which the activation in assay [1] is -6.33%. Further, the Potency result in assay [2] and in assay [3] was “inactive” in each case.

For the molecule `C[C@]12CC[C@H](O[C@@H]3O[C@H](CO)[C@@H](O)[C@H](O)[C@H]3O[C@@H]3O[C@H](CO)[C@@H](O)[C@H](O)[C@H]3O)CC1=CC[C@@H]1[C@@H]2CC[C@]2(C)[C@@H](C3=CC(=O)OC3)CC[C@]12O`, the activation in assay [1] is 8.93%. In addition, the Potency entry in assay [2] and in assay [3] was “inactive” throughout.

Turning to `CN1C(=O)N(c2ccc(C#N)c(C(F)(F)F)c2)C(=O)[C@]1(CO)c1ccccc1`, in assay [1], the activation was 17%. The Potency entry in assay [2] and in assay [3] was “inactive” each time.

Regarding `C[C@@]12C[C@@H](c3ccoc3)OC(=O)C1CC[C@]1(C)[C@H]2[C@H]2C=C[C@]1(O)C(=O)O2` (some centres not stated), the activation in assay [1] was -2.29%. The Potency result in assay [2] and in assay [3] was “inactive” in each case.
